{"source": "PubChem BioAssay AID687012", "about": "(National Center for Advancing Translational Sciences (NCATS), 2013)", "note": "Calls of active or inactive are those of the source.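 Rule for the calls: active = significant rise in the time treated SMA model mouse pups take to turn upright when laid on their backs; inactive = no significant rise in righting time.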"}
{"test": "Extended Characterization of SMN2 Inhibitors: Righting Time Studies", "details": "SMNdelta7 SMA mice, 50 mg/kg ip", "source_text": "Spinal muscular atrophy (SMA) is caused by insufficient levels of the survival motor neuron protein SMN. The SMN locus on chromosome 5q13 contains two inverted copies of SMN called SMN1 and SMN2 which are 99% identical at the amino acid level. SMN1 is a fully functional protein and SMN2 skips exon 7 90% of the time. Skipping of exon 7 produces non-functional protein product. 10% of the SMN2 protein includes exon 7 and is fully functional. In the SMA disease state, mutations in the SMN1 locus are the cause of the disease state. Because only 10% of SMN2 is of the fully functional form, it is not sufficient to overcome the deficiency produced by the loss of the SMN1 product. A therapy that either increase the amount of SMN2 product made or to increase the inclusion of exon 7 has been proposed for the treatment of SMA. We have previously filed a probe report and have now done further SAR and further characterized the resulting compounds in mice studies. Here we tested the new compound to see if there was an improval in righting time when administered to SMNdelta7 SMA mice. NIH Chemical Genomics Center [NCGC] NIH Molecular Libraries Probe Production centers Network [MLPCN] MLPCN Grant: R03 MH084179 Assay Submitter (PI): Elliot Androphy […]"}
{"smiles": "O=C(O)C1CCN(c2ncc(-c3ccc4c(c3)OCCCO4)s2)CC1", "outcome": "active; yes"}
